SMILES strings stand for the structures. “And” between values parts separate entries of the source, which are not always exact repeats. Equal entries are not always repeated. The whole screen tested about 350,000 compounds, of which about 1,600 (0.46%) were called active. Shown is part of a subset that was picked to be rich in actives. Unmarked numbers belong to inactive results.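 How the source made its calls: active means every replicate reaching a set inhibition limit, whatever the replicate mean (cut at about 25% in these data); inconclusive means mean inhibition reaches that limit but some replicates miss it; inactive means the rest.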

In the assay the target is Protein AF-9 (Homo sapiens) (UniProt P42568). The experiment in a line: inhibitors of AF4 peptide binding to AF9, primary screen, biochemical, AlphaScreen, biotin-AF4 peptide, FLAG-AF9, single point (AID 651704).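 Further: 0% = plate neutral control median and 100% = total signal loss.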 Particulars: at 10 µM, hits give high values. Background: In Alpha technology, singlet oxygen from a donor bead excites a nearby acceptor bead.
Sequence of Protein AF-9 (Homo sapiens) (P42568 whole entry, looked up): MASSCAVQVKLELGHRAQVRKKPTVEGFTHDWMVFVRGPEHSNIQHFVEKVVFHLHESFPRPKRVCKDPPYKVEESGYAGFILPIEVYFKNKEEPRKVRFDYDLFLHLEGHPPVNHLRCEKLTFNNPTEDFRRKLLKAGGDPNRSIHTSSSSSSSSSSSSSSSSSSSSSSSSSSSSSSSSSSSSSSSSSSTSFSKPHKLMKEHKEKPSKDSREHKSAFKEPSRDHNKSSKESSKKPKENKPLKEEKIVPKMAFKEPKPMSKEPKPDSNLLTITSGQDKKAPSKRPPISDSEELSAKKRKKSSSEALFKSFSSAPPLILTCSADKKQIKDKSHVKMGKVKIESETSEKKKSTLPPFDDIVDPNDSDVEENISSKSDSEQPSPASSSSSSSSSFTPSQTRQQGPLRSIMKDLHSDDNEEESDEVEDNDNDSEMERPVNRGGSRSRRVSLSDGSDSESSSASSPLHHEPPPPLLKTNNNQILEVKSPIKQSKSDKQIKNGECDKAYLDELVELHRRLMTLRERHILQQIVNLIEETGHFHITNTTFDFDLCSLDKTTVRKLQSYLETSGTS
`COc1ccc(C(=O)COC(=O)c2ccc([N+](=O)[O-])s2)cc1OC`: the inhibition (commonly the change of the read-out against control, counted positive when it falls) was -0.958%.

Regarding `O=C(NCc1ccccc1)C1CCCN(c2nc3ccsc3c(=O)s2)C1` (configuration not stated), the inhibition is -3.41%.

`O=C(C[C@@H]1CC[C@H](NC(=O)c2ccncc2)[C@@H](CO)O1)Nc1ccc(-c2ccccc2)cc1`: the inhibition is -2.25%.

Consider `C[n+]1ccc(/C=C/c2c[nH]c3ccccc23)cc1`, for which the inhibition is 11.9%.

Turning to `Cc1ccc(S(=O)(=O)N2C[C@H](O)COC[C@@H]3O[C@@H](CC(=O)NCC4CCCCC4)CC[C@H]32)cc1`, the inhibition was 27% (active).

For `Cc1ccc(NC(=O)c2ccco2)cc1`, the inhibition is 2.52%.

`Cc1ccc(S(=O)(=O)Nc2ccc3c(c2)C(=O)N([C@@H](C)CO)C[C@@H](C)[C@@H](CN(C)S(=O)(=O)c2ccc(C)cc2)O3)cc1`: the inhibition was -1.03%.

Take `CN1CCN(CCNC(=O)Nc2ccc([N+](=O)[O-])cc2)CC1`: the inhibition is -2.1%.

On to `COCCNC(=O)C[C@@H]1C[C@@H]2c3cc(NS(=O)(=O)c4ccccc4)ccc3O[C@@H]2[C@H](CO)O1`, for which the inhibition is -1.39%.

In the case of `C[C@H](CO)N1C[C@H](C)[C@@H](CN(C)Cc2ccc3c(c2)OCO3)OCCCC[C@H](C)Oc2ccc(NC(=O)Nc3ccc(C(F)(F)F)cc3)cc2C1=O`, the inhibition was 4.81%.

For `O=S(=O)(NC1CCCCC1N1CCN(c2ccccc2F)CC1)c1ccccc1` (configuration not stated), the inhibition was 5.55%.

With `Cc1ccccc1C(=O)Nc1ccc(N2CCCCCC2)cc1`, the inhibition is 27.9% (active).

For the molecule `O=C(O)c1ccc(N/N=C/c2cn(-c3ccccc3)nc2-c2cccs2)cc1`, the inhibition is 3.91%.

`Cc1ccc(S(=O)(=O)N2CCN(C(=O)N3CCOCC3)CC2)c(C)c1`: the inhibition was -6.49%.

As for `O=C(NCCCN1CCOCC1)c1cc(-c2ccc(Cl)cc2)on1`, the inhibition was -5.39%.

For the molecule `Cc1noc(C)c1NC(=O)N(C)C[C@@H]1OCCCC[C@H](C)Oc2ccc(NC(=O)NC3CCCCC3)cc2C(=O)N([C@H](C)CO)C[C@H]1C`, the inhibition was -0.856%.

As for `COc1cccc(NC(=O)N[C@@H]2CC[C@H](CC(=O)NCc3ccccn3)O[C@H]2CO)c1`, the inhibition was -1.32%.

Consider `Cc1ccc(S(=O)(=O)Nc2ccc3c(c2)C(=O)N([C@H](C)CO)C[C@@H](C)[C@@H](CN(C)C(=O)CCC(F)(F)F)OCCCC[C@@H](C)O3)cc1`, for which the inhibition was -0.265%.

`Cc1cccc(OCC(O)CN2CCN(S(=O)(=O)c3ccc(C)cc3C)CC2)c1` (configuration not stated): the inhibition is 35.7% (active).

For `CO[C@@H]1CN(C)C(=O)c2ccc(NC(=O)C3CC3)cc2OC[C@H](C)N(C(=O)c2ccccc2)C[C@@H]1C`, the inhibition was -0.663%.

Take `Cc1c(C)n(Cc2ccc(Cl)cc2)c2ccc(C(=O)NCCCN3CCOCC3)cc12`: the inhibition is 26.6% (active).

Regarding `CC(=O)c1c(N2CCOCC2)nc(=S)n(-c2cc(C)ccc2C)c1C`, the inhibition was 11.8%.

With `Cc1ccc2c(c1)C1CN(C)CCC1N2S(=O)(=O)c1cccc(F)c1` (configuration not stated), the inhibition is 4.04%.

`COc1ccc(/C=C/C(=O)OCC(=O)NCc2cccs2)cc1OC`: the inhibition is 2.43%.

In the case of `COc1cccc2c1C(=O)c1c(O)c3c(c(O)c1C2=O)CC(O)(C(C)=NNC(=O)c1ccc(Cl)c(Cl)c1)CC3OC1CC(N)C(O)C(C)O1` (configuration not stated), the inhibition is 33.8% (active).

On to `O=C(NCCc1cccc(F)c1)C1CCCN(c2nc3ccccc3s2)C1` (configuration not stated), for which the inhibition is 39.3% (active).

For `Cc1cc2c(cc1C)NC1(C[C@H]3CCC(=O)N4CC[C@@H](C1)[C@@H]34)C(=NC(C)(C)CC(C)(C)C)N2` (some centres not stated), the inhibition was 54.9% (active).

As to `C[C@H]1CN([C@@H](C)CO)C(=O)c2c(c3ccccc3n2C)-c2ccccc2CO[C@H]1CN(C)Cc1ccc2c(c1)OCO2`, the inhibition was 1.72%.

`CC(C)CC#Cc1ccc([C@@H]2[C@@H](CO)N3C(=O)CN(C(=O)Nc4ccc(F)cc4)C[C@H]23)cc1`: the inhibition was 5.86%.

`COC(=O)[C@H]1[C@H]2C[C@H]3c4[nH]c5ccccc5c4CCN3C[C@@H]2CC[C@@H]1O`: the inhibition is 10.9% and 1.82%.

As for `COc1ccc2c3c([nH]c2c1)[C@H](CO)N(C(=O)Nc1ccc(F)cc1)CC31CCN(CC2CCOCC2)CC1`, the inhibition was 11%.

For the molecule `CCC(=O)N1CC2(C1)CN(Cc1cc(F)ccc1F)[C@@H](CO)c1[nH]c3cc(OC)ccc3c12`, the inhibition was -4.95%.

Take `C[C@H]1CN([C@@H](C)CO)C(=O)c2cc(-c3ccc(C#N)cc3)cnc2O[C@@H]1CN(C)Cc1ccncc1`: the inhibition was -0.44%.

Consider `O=C(Cc1c[nH]c2ccccc12)N/N=C/c1cccc(F)c1`, for which the inhibition is 2.76%.

In the case of `CN1CCC(CN)(N2CCN(c3ccccc3)CC2)CC1`, the inhibition is 33.8% (active).

For the molecule `C=CCOC(=O)[C@H]1[C@@H]2C(=O)O[C@@H](c3ccccc3)[C@@H](c3ccccc3)N2[C@@H](c2ccc(OCCOC(=O)[C@H]3C[C@H]4C(=O)NCC(=O)N4[C@H]3c3ccc(O)cc3)cc2)[C@]12C(=O)Nc1ccccc12`, the inhibition is 0.736%.

Turning to `COCC#Cc1ccc2c(c1)O[C@@H](CN(C)Cc1ccccn1)[C@@H](C)CN([C@@H](C)CO)S2(=O)=O`, the inhibition is -4.38%.

As to `Nc1ccc(C(=O)Nc2ccccc2N)cc1`, the inhibition is -0.363%.

`COc1ccc2c3c(n(C)c2c1)[C@@H](CO)N(C(=O)Nc1cccc(F)c1)CC31CCN(Cc2nccs2)CC1`: the inhibition is 28.6% (active).

As to `CCOc1cc(N2CCOCC2)c(OCC)cc1NC(=O)COc1cccc(Cl)c1`, the inhibition is 3.04%.

As for `COCC(=O)Nc1ccc2c(c1)OC[C@@H](C)N(Cc1cocn1)C[C@@H](C)[C@@H](OC)CN(C)C2=O`, the inhibition was -2.07%.

For `N#C[C@@H]1[C@H](c2ccccc2-c2cccc(F)c2)[C@@H](CO)N1C(=O)CN1CCOCC1`, the inhibition is -3.02%.

With `COc1ccc(C(=O)C2CCCN(Cc3cccn3-c3ccccn3)C2)c(C)c1` (configuration not stated), the inhibition is 11.3%.

Take `CN(C)C(=O)C[C@@H]1C[C@@H]2c3cc(NC(=O)C4CCOCC4)ccc3O[C@@H]2[C@@H](CO)O1`: the inhibition was -3.12%.

Take `COc1cccc(CNC(=O)CN2C(=O)NC(Cc3ccccc3)(c3ccccc3)C2=O)c1` (configuration not stated): the inhibition is -3.3%.

As for `O=C([C@H]1N[C@H]2c3ccc(-c4ccccc4)c(=O)n3C[C@H]2[C@@H]1CO)N1CCOCC1`, the inhibition was -1.96%.

In the case of `O=C(CC1CC1)Nc1ccc2c(c1)[C@@H]1C[C@@H](CC(=O)NC3CCCCC3)O[C@H](CO)[C@@H]1O2`, the inhibition is 0.025%.

(Values after PubChem BioAssay AID651704 (Broad Institute, 2012).)
